“And” between values parts separate entries of the source, which are not always exact repeats. Equal entries are not always repeated. Records with an inconclusive call do not appear. Where a structure was tested more than once in an assay, its records may differ in their call. The source made the active and inactive calls. Unless noted, calls come from the whole dose curve; as a rule, active = well fitted curve in the direction sought with a large enough effect in the repeat runs; inconclusive = weak or mixed curves; inactive = no such curve, though single readings can be large; an effect the other way counts as inactive or inconclusive.
Assays:
[1] = qHTS assay to identify small molecule agonists of the peroxisome proliferator-activated receptor delta (PPARd) signaling pathway - cell viability counter screen (AID 743211); note: nearly all actives have a fitted effect of over 55% in size; note: potency is the fitted concentration of half-maximal effect
Outline: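 qHTS cell viability: PPARd-bla HEK293H; 17 h cpd, 37C; CellTiter-Glo, luminescence at 30 min RT.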

[2] = qHTS assay to identify small molecule antagonists of the peroxisome proliferator-activated receptor delta (PPARd) signaling pathway - cell viability counter screen (AID 743213); note: nearly all actives have a fitted effect of over 50% in size; note: potency is the fitted concentration of half-maximal effect
Outline: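 Agonist-stimulated (L165041, 300 nM final) HEK293H PPARd UAS-bla cells are exposed to compounds for 17 h at 37 C, and ATP-based luminescence (CellTiter-Glo) from the same wells reports cytotoxicity.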

[3] = qHTS assay to identify small molecule agonists of the farnesoid-X-receptor (FXR) signaling pathway - cell viability counter screen (AID 743218); note: nearly all actives have a fitted effect of over 45% in size; note: potency is the fitted concentration of half-maximal effect
Outline: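 Luminescence from CellTiter-Glo, read after 30 min at RT, reports viability of GeneBLAzer FXR-UAS-bla HEK 293T cells treated 16 h with compounds in the wells used for the beta-lactamase reporter.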

[4] = qHTS assay to identify small molecule antagonists of the farnesoid-X-receptor (FXR) signaling pathway - cell viability counter screen (AID 743221; active = well fitted cell-killing curve with a large enough effect in the repeat runs, not every such curve was filed as active; note: nearly all actives have a fitted effect of over 50% in size; note: potency is the fitted concentration of half-maximal effect)
Outline: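 After a 5 h settling period, FXR-bla HEK 293T cells receive compound and chenodeoxycholic acid (50 uM final) and incubate 16 h at 37 C; CellTiter-Glo luminescence, read after 30 min at room temperature, reports cell viability.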

[5] = qHTS assay to identify small molecule agonists of the vitamin D receptor (VDR) signaling pathway - cell viability counter screen (AID 743224); note: nearly all actives have a fitted effect of over 50% in size; note: potency is the fitted concentration of half-maximal effect
Outline: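 Cytotoxicity counter screen: VDR-bla cells, 16 h compound exposure at 37C, 5% CO2; CellTiter-Glo luminescence, 30 min RT, same wells as bla read.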

[6] = qHTS assay to identify small molecule antagonists of the vitamin D receptor (VDR) signaling pathway - cell viability counter screen (AID 743225); note: nearly all actives have a fitted effect of over 50% in size; note: potency is the fitted concentration of half-maximal effect
Outline: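 Parallel cytotoxicity test: VDR-UAS-bla HEK 293T, 3 nM (final) 1-alpha,25-dihydroxyvitamin D3 with test compound, 16 h, 37C. Endpoint is CellTiter-Glo luminescence in the same wells.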

[7] = qHTS assay to identify small molecule agonists of the NFkB signaling pathway - cell viability counter screen (AID 1159515; calls by dose curve; note: series mostly up to about 61 µM; nearly all actives have a fitted effect of over 55% in size)
Outline: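 ME-180 NFkB-bla cells, 2,000/well; overnight attach; compound 5 hr, 37 C/5% CO2; LiveBLAzer substrate 1.5 hr RT; then CellTiter-Glo in same wells, 30 min RT, luminescence read.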

[8] = qHTS assay to identify small molecule agonists of the endoplasmic reticulum stress response signaling pathway (AID 1159516; active = well fitted activation curve with a large enough effect in the signal ratio in the repeat runs, not every such curve was filed as active; the % refers to the signal ratio)
Outline: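 HeLa ESRE-bla reporter line; cpd 5 h, 37 C/5% CO2; LiveBLAzer B/G FRET substrate 2 h RT; ex 405, em 460/530 nm.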

[9] = qHTS assay to identify small molecule agonists of the endoplasmic reticulum stress response signaling pathway - cell viability counter screen (AID 1159517; calls by dose curve)
Outline: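 Steps: seed 1,500 ESRE-bla HeLa cells per well; incubate overnight at 37 C, 5% CO2; add compounds in DMSO for 5 hr; run FRET substrate 2 hr RT; add CellTiter-Glo, wait 30 min, read luminescence.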

[10] = qHTS assay to identify small molecule antagonists of the retinoid-related orphan receptor gamma (ROR-gamma) signaling pathway - cell viability counter screen (AID 1159520); note: nearly all actives have a fitted effect of over 50% in size
Outline: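 Tet-on ROR gamma CHO cells were given compounds for 2 hr, then doxycycline hyclate at 1 uM final, and incubated 16 hr at 37 C. Viability was measured as ATP content by CellTiter-Glo luminescence.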

[11] = biological target: Nuclear receptor ROR-gamma (Homo sapiens) (UniProt P51449); assay: qHTS assay to identify small molecule antagonists of the retinoid-related orphan receptor gamma (ROR-gamma) signaling pathway (AID 1159521; note: nearly all actives have a fitted effect of over 50% in size; note: potency is the fitted concentration of half-maximal effect)
Outline: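 Decreased RORE-driven luciferase luminescence indicates antagonism. Tet-on RORγ CHO cells received compound, then 1 uM final doxycycline 2 h later; signal read after 16 h incubation.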

[12] = biological target: Retinoic acid receptor RXR-alpha (Homo sapiens) (UniProt P19793); assay: qHTS assay to identify small molecule agonists of the RXR signaling pathway (AID 1159527; calls by dose curve; note: nearly all actives have a fitted effect of over 35% in size)
Outline: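 16 hr incubation of compound-treated RXR-alpha-UAS-bla HEK 293T cells (2% charcoal-stripped FBS, 37 C) preceded a 2 hr room-temperature LiveBLAzer FRET substrate step and blue/green fluorescence measurement.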

[13] = qHTS assay to identify small molecule agonists of the RXR signaling pathway - cell viability counter screen (AID 1159529); note: nearly all actives have a fitted effect of over 50% in size; note: potency is the fitted concentration of half-maximal effect
Outline: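 In this parallel viability measure, GeneBLAzer RXR-alpha HEK 293T cells (2% charcoal-stripped FBS) were given a 5 hr preincubation, treated with compounds 16 hr at 37 C, and read by CellTiter-Glo luminescence.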

[14] = biological target: Peroxisome proliferator-activated receptor delta (Homo sapiens) (UniProt Q03181); assay: qHTS assay to identify small molecule agonists of the peroxisome proliferator-activated receptor delta (PPARd) signaling pathway (AID 743212; calls by dose curve)
Outline: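 Read-out: beta-lactamase FRET fluorescence after 2 h room-temperature incubation with LiveBLAzer B/G substrate. Cells were HEK293H carrying a UAS-bla reporter for PPARd, treated at 37 C with DMSO-dissolved compounds.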

[15] = biological target: Peroxisome proliferator-activated receptor delta (Homo sapiens) (UniProt Q03181); assay: qHTS assay to identify small molecule antagonists of the peroxisome proliferator-activated receptor delta (PPARd) signaling pathway (AID 743215; active = well fitted inhibition curve with a large enough effect in the signal ratio in the repeat runs, not every such curve was filed as active; the % refers to the signal ratio; note: series mostly up to about 62 µM)
Outline: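 HEK293H GeneBLAzer PPARd UAS-bla reporter cells; cpd + L165041 300 nM final, 17 h 37 C; LiveBLAzer B/G FRET substrate 2 h RT; fluorescence intensity read-out. Antagonist mode.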

[16] = biological target: Bile acid receptor (Homo sapiens) (UniProt Q96RI1); assay: qHTS assay to identify small molecule antagonists of the farnesoid-X-receptor (FXR) signaling pathway (AID 743217; active = well fitted inhibition curve with a large enough effect in the signal ratio in the repeat runs, not every such curve was filed as active; the % refers to the signal ratio)
Outline: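 Read-out: beta-lactamase FRET fluorescence (LiveBLAzer B/G substrate, 2 h, room temperature) in GeneBLAzer FXR-UAS-bla HEK 293T cells. Compounds were co-dosed with 50 uM chenodeoxycholic acid (final) and incubated 16 h at 37 °C.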

[17] = biological target: Vitamin D3 receptor (Homo sapiens) (UniProt P11473); assay: qHTS assay to identify small molecule agonists of the vitamin D receptor (VDR) signaling pathway (AID 743222; calls by dose curve)
Outline: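 Beta-lactamase reporter readout (LiveBLAzer B/G FRET, 2 h RT) in VDR-bla cells after 16 h compound treatment at 37C, 5% CO2; cells pre-incubated 4 h before pin transfer of DMSO solutions.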

[18] = biological target: Vitamin D3 receptor (Homo sapiens) (UniProt P11473); assay: qHTS assay to identify small molecule antagonists of the vitamin D receptor (VDR) signaling pathway (AID 743223; active = well fitted inhibition curve with a large enough effect in the signal ratio in the repeat runs, not every such curve was filed as active; the % refers to the signal ratio)
Outline: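 Reporter line VDR-bla; stimulus 1alpha,25-(OH)2 vitamin D3, 3 nM final; compound co-addition, 16 h 37C/5% CO2; LiveBLAzer B/G substrate 2 h RT; fluorescence intensity.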

[19] = qHTS assay to identify small molecule agonists of the AP-1 signaling pathway (AID 1159526; calls by dose curve)

Measured: Potency

Sequence of Retinoic acid receptor RXR-alpha (Homo sapiens) (P19793 whole entry, looked up): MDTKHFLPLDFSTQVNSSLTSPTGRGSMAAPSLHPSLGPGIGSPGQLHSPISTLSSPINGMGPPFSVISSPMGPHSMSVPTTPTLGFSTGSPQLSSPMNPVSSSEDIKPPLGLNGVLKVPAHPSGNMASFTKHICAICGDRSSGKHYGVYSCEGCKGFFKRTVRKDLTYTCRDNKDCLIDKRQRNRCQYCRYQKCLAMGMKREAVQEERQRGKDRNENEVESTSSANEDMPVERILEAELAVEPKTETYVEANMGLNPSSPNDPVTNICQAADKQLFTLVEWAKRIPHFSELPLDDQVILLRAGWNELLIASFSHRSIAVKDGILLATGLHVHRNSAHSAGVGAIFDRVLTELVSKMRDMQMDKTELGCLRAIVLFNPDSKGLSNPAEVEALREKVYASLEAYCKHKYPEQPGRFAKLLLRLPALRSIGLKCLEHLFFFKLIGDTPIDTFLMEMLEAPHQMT
Sequence of Peroxisome proliferator-activated receptor delta (Homo sapiens) (Q03181 whole entry, looked up): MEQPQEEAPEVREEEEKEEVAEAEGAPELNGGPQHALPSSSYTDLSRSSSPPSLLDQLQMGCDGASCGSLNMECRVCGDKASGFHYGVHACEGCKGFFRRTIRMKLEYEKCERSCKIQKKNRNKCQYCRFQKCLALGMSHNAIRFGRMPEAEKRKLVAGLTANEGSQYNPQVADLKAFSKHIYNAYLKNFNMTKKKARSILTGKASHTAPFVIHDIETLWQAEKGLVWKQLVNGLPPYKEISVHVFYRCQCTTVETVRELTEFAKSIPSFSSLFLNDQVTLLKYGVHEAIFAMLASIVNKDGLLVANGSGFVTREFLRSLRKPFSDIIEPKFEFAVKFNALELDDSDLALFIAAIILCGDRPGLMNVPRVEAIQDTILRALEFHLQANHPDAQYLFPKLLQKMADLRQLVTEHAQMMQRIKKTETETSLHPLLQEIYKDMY
Sequence of Bile acid receptor (Homo sapiens) (Q96RI1 whole entry, looked up): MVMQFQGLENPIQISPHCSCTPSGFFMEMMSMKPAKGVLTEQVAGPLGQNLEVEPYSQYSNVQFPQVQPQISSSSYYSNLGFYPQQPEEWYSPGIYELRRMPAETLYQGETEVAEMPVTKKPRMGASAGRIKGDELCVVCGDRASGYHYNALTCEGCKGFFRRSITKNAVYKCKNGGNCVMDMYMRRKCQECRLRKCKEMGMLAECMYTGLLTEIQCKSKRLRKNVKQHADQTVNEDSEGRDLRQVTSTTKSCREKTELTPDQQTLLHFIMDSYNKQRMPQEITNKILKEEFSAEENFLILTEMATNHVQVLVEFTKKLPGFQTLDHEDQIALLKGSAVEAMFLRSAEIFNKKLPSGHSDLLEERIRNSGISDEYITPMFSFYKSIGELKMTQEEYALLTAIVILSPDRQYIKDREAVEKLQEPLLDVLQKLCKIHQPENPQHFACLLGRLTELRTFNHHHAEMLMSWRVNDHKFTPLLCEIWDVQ
Sequence of Vitamin D3 receptor (Homo sapiens) (P11473 whole entry, looked up): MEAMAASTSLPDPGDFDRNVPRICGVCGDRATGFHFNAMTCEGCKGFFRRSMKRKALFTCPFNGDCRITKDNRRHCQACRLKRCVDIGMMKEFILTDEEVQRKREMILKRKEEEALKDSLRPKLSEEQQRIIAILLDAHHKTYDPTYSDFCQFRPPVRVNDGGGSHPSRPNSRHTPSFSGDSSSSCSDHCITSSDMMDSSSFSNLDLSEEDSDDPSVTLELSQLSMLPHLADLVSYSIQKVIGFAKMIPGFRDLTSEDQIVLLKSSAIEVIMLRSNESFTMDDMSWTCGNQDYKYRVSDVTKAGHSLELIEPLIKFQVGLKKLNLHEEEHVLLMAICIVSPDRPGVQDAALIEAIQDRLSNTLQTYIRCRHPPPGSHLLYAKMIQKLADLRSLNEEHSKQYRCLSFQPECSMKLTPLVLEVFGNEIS

CC(CN1c2ccccc2Sc2ccccc21)N(C)C (stereo not given)
inactive: [7] | [8] | [9] | [10] | [12]
55.5 µM (active) and inactive: [13]
active: [1] 49.5 µM and 21.9 µM | [2] 49.5 µM and 24.5 µM | [3] 49.5 µM and 27.5 µM | [4] 49.5 µM | [5] 49.5 µM and 43.6 µM | [6] 21.9 µM | [11] 24.6 µM and 54.5 µM

CCOC(=O)c1ccc(O)cc1
inactive: all assays above

CC(=O)OC[C@H]1O[C@@](COC(C)=O)(O[C@H]2O[C@H](COC(C)=O)[C@@H](OC(C)=O)[C@H](OC(C)=O)[C@H]2OC(C)=O)[C@@H](OC(C)=O)[C@@H]1OC(C)=O
not listed: [16]
inactive: all other assays above

CN1CCCC1=O
not listed: [14] | [15] | [16]
inactive: all other assays above

CC(C)c1ccc(C(C)C)cc1
not listed: [14] | [15]
inactive: all other assays above

NC(=O)c1ncn([C@@H]2O[C@H](CO)[C@@H](O)[C@H]2O)n1
active: [11] 4.56 µM and 3.76 µM
not listed: [5] | [6] | [16] | [17] | [18]
inactive: all other assays above

OCC(CO)(CO)CO
not listed: [16]
inactive: all other assays above

COc1cc(NC(=O)CC(C)=O)c(OC)cc1Cl
not listed: [15] | [16] | [17] | [18]
inactive: all other assays above

CC(=O)CC(=O)N(C)C
inactive: all assays above

O=C1CCCCCCCCCCC1
not listed: [16] | [17] | [18]
inactive: all other assays above

C=C(C)CC(C)(C)C
not listed: [14] | [15]
inactive: all other assays above

COC(=O)OC
not listed: [16] | [18]
inactive: all other assays above

O=C(NCC1CCCCN1)c1cc(OCC(F)(F)F)ccc1OCC(F)(F)F (stereo not given)
not listed: [14] | [15] | [16]
inactive: all other assays above
